Assay results as given in PubChem BioAssay (NCATS).
Results filed as inconclusive are left out. Activity calls are given as the source filed them. The call rests on the fitted dose curve; in most records, active means well fitted curve in the direction sought with a large enough effect; inconclusive means small, poorly fitted or top-dose-only effect, or another doubt; inactive means no such curve, though single readings can be large; an effect the other way counts as inactive or inconclusive.

Experiments:
HaCat = assay: Cytotoxic Profiling of Annotated Libraries Using Quantitative High-Throughput Screening (AID 1296008); conditions: Five cell lines viability, CellTiter-Glo ATP luminescence, 48-72 h; max response: stronger effect = lower value; further: nearly all actives have a fitted effect of over 60% in size
How it was run: (§1)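 Cells exposed to compounds for 48 or 72 hr at 37 degrees Celsius. Viability read as ATP-coupled luminescence with CellTiter-Glo after 10 min at room temperature.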

KB-3-1 = assay: as above; conditions: Five cell lines viability, CellTiter-Glo ATP luminescence, 48-72 h; max response: stronger effect = lower value
How it was run: as §1

NIH3T3 = assay: as above; conditions: Five cell lines viability, CellTiter-Glo ATP luminescence, 48-72 h; max response: stronger effect = lower value
How it was run: as §1

C33A = assay: Primary qHTS to identify gynecologic anti-cancer compounds using libraries of approved drugs and bioactive compounds (AID 1345084); conditions: Gynecologic cancer cell panel viability, ATPlite luminescence, 48 h; series mostly up to 57.5 µM; further: nearly all actives have a fitted effect of over 55% in size
How it was run: (§2)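 Five-point cytotoxicity, 48 h drug exposure at 37 C, 5% CO2, on cells seeded 16 h beforehand. ATP content read by ATPlite luminescence.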

CAOV3 = assay: as above; conditions: Gynecologic cancer cell panel viability, ATPlite luminescence, 48 h; series mostly up to 57.5 µM
How it was run: as §2

CASKI = assay: as above; conditions: Gynecologic cancer cell panel viability, ATPlite luminescence, 48 h; series mostly up to 57.5 µM
How it was run: as §2

Es-2 = assay: as above; conditions: Gynecologic cancer cell panel viability, ATPlite luminescence, 48 h; series mostly up to 57.5 µM
How it was run: as §2

HeLa = assay: as above; conditions: Gynecologic cancer cell panel viability, ATPlite luminescence, 48 h; series mostly up to 57.5 µM
How it was run: as §2

Hek293T = assay: as above; conditions: Gynecologic cancer cell panel viability, ATPlite luminescence, 48 h, control line for the selectivity index; series mostly up to 57.5 µM
How it was run: as §2

JEG-3 = assay: as above; conditions: Gynecologic cancer cell panel viability, ATPlite luminescence, 48 h; series mostly up to 57.5 µM
How it was run: as §2

OV90 = assay: as above; conditions: Gynecologic cancer cell panel viability, ATPlite luminescence, 48 h; series mostly up to 57.5 µM
How it was run: as §2
On the % scale 0 is the no-effect control and ±100 the full control effect.

COC(=O)[C@@H](O)[C@H]1[C@@]2(C)CC3(O)[C@@H](C(=O)[C@H]2O)[C@]24O[C@]25CC(=O)O[C@@H](c2ccoc2)[C@]5(C)CCC4[C@]13C (stereo partly specified)
inactive: max response (HaCat) 4.1% | max response (KB-3-1) 7.49% | max response (NIH3T3) -5.38% | Potency (C33A) | Potency (CAOV3) | Potency (CASKI) | Potency (Es-2) | Potency (HeLa) | Potency (Hek293T) | Potency (JEG-3) | Potency (OV90)

COC(=O)C1=CO[C@@H](O[C@@H]2O[C@H](CO)[C@@H](O)[C@H](O)[C@H]2O)[C@@H]2[C@@](C)(O)[C@@H](OC(=O)/C=C/c3ccc(O)cc3)C[C@]12O
inactive: max response (HaCat) 1.25% | max response (KB-3-1) 0.0331% | max response (NIH3T3) 2.33% | Potency (C33A) | Potency (CAOV3) | Potency (CASKI) | Potency (Es-2) | Potency (HeLa) | Potency (Hek293T) | Potency (JEG-3) | Potency (OV90)

C=CC(C)(O)CC/C=C(\C)C(=O)OC1C(O)C(CO)OC(OC(=O)C23CCC(C)(C)CC2C2=CCC4C5(C)CCC(OC6OC(COC7OCC(OC(C)=O)C(O)C7OC7OC(COC(C)=O)C(O)C(O)C7O)C(O)C(O)C6O)C(C)(C)C5CCC4(C)C2(C)C(O)C3O)C1OC1OCC(OC2OCC(O)C(OC3OCC(O)C(O)C3O)C2O)C(O)C1O (stereo unspecified)
inactive: max response (HaCat) -19.8% | max response (KB-3-1) 4.25% | max response (NIH3T3) -2.07% | activity change, negative = cytotoxicity (C33A) 7.05% [at 6.55 µM] | activity change, negative = cytotoxicity (CAOV3) -2.2% [at 6.55 µM] | activity change, negative = cytotoxicity (CASKI) -3.55% [at 6.55 µM] | activity change, negative = cytotoxicity (Es-2) 1.1% [at 6.55 µM] | activity change, negative = cytotoxicity (HeLa) 16.6% [at 6.55 µM] | activity change, negative = cytotoxicity (Hek293T) 1.48% [at 6.55 µM] | activity change, negative = cytotoxicity (JEG-3) -3.21% [at 6.55 µM] | activity change, negative = cytotoxicity (OV90) -14.1% [at 6.55 µM]

C=C1CCC2C(C)(C(=O)OC)CCCC2(C)C1CCC(C)CC(=O)O (stereo unspecified)
inactive: max response (HaCat) -22.8% | max response (KB-3-1) 0.0997% | max response (NIH3T3) 2.98% | Potency (C33A) | Potency (CAOV3) | Potency (CASKI) | Potency (Es-2) | Potency (HeLa) | Potency (Hek293T) | Potency (JEG-3) | Potency (OV90)

C=C(CO)C12OC1C1(C)C(=CC2=O)C(O)C(O)CC1C (stereo unspecified)
inactive: max response (HaCat) -9.32% | max response (KB-3-1) 3.94% | max response (NIH3T3) -6.8% | Potency (C33A) | Potency (CAOV3) | Potency (CASKI) | Potency (Es-2) | Potency (HeLa) | Potency (Hek293T) | Potency (JEG-3) | Potency (OV90)

O=C(c1ccc2nccnc2c1)N1CCCCC1
inactive: max response (HaCat) -44.6% | outcome (KB-3-1) | max response (NIH3T3) -40.7% | Potency (C33A) | Potency (CAOV3) | Potency (CASKI) | Potency (Es-2) | Potency (HeLa) | Potency (Hek293T) | Potency (JEG-3) | Potency (OV90)

N#C[C@@H]1CCCN1C(=O)CNC12CC3CC(CC(O)(C3)C1)C2
inactive: max response (HaCat) -2.22% | outcome (KB-3-1) | max response (NIH3T3) -1.17% | Potency (C33A) | Potency (CAOV3) | Potency (CASKI) | Potency (Es-2) | Potency (HeLa) | Potency (Hek293T) | Potency (JEG-3) | Potency (OV90)

C/C1=C\CC[C@H](C)CCO[C@@H]2O[C@H](CO[C@@H]3OC[C@](O)(COC1=O)[C@H]3O)[C@@H](O)[C@H](O)[C@H]2O
inactive: max response (HaCat) -11.3% | outcome (KB-3-1) | max response (NIH3T3) -5.92% | Potency (C33A) | Potency (CAOV3) | Potency (CASKI) | Potency (Es-2) | Potency (HeLa) | Potency (Hek293T) | Potency (JEG-3) | Potency (OV90)

O=C(/C=C/c1ccc(O)cc1)N[C@@H](Cc1ccc(O)cc1)C(=O)O
inactive: max response (HaCat) 1.92% | max response (KB-3-1) -2.01% | max response (NIH3T3) 1.16% | Potency (C33A) | Potency (CAOV3) | Potency (CASKI) | Potency (Es-2) | Potency (HeLa) | Potency (Hek293T) | Potency (JEG-3) | Potency (OV90)

C[C@@H]1C(=O)OC[C@H]2C(C(=O)O)=C[C@@H]3CC(C)(C)C[C@]312
inactive: max response (HaCat) 3.35% | max response (KB-3-1) 5.81% | max response (NIH3T3) 4.19% | Potency (C33A) | Potency (CAOV3) | Potency (CASKI) | Potency (Es-2) | Potency (HeLa) | Potency (Hek293T) | Potency (JEG-3) | Potency (OV90)

CC1=CC(=O)CC(C)(C)C1CCC(C)O[C@@H]1O[C@H](CO[C@@H]2OC[C@@H](O)[C@H](O)[C@H]2O)[C@@H](O)[C@H](O)[C@H]1O (stereo partly specified)
inactive: max response (HaCat) 4.17% | max response (KB-3-1) 1.12% | max response (NIH3T3) 3.34% | Potency (C33A) | Potency (CAOV3) | Potency (CASKI) | Potency (Es-2) | Potency (HeLa) | Potency (Hek293T) | Potency (JEG-3) | Potency (OV90)
